# Data: PubChem BioAssay (EPA / NIEHS)
# Inconclusive results are not listed. Active and inactive are the calls of the source. How the source made its calls, unless noted: active means hit-call score of the fitted dose curve at least 0.9, where 1 is the maximum; inconclusive means response in the unintended direction; inactive means score below 0.9.
# Read-out: sulfotransferase (SULT2A), SULT2A1 (gene 6822)
# Test: CLD_SULT2A_6hr: CellzDirect (CLD) Gene Expression Assay for sulfotransferase (SULT2A) at 6 hours (AID 2283669);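 further: hits raise transcript level above the DMSO vehicle baseline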
# Settings: not given
# How it was run: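 Primary human hepatocytes from two donor preparations were dosed daily with chemicals or 0.2% DMSO and harvested at 6 h. Transcript induction read by qNPA chemiluminescence, fitted for gain of signal relative to DMSO; morphology-based cytotoxicity annotated.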
SMILES,outcome,AC50
CC1(C)C(C=C(Cl)Cl)C1C(=O)OC(C#N)c1ccc(F)c(Oc2ccccc2)c1 (stereo not given),inactive,–
CCOc1nc(NC)nc(NC(=O)NS(=O)(=O)c2ccccc2C(=O)OC)n1,inactive,–
CCOC1Oc2ccc(OS(C)(=O)=O)cc2C1(C)C (stereo not given),inactive,–
Clc1ccccc1-c1nnc(-c2ccccc2Cl)nn1,inactive,–
COP(=S)(OC)Oc1ccc(SC)c(C)c1,inactive,–
CC[C@H](C)[C@H]1O[C@]2(C=C[C@@H]1C)C[C@@H]1C[C@@H](C/C=C(\C)[C@@H](O[C@H]3C[C@H](OC)[C@@H](O[C@H]4C[C@H](OC)[C@@H](O)[C@H](C)O4)[C@H](C)O3)[C@@H](C)/C=C/C=C3\CO[C@@H]4[C@H](O)C(C)=C[C@@H](C(=O)O1)[C@]34O)O2 (tested in a mixture with another compound),inactive,–
CC(C)(C)C(O)C(Oc1ccc(Cl)cc1)n1cncn1 (stereo not given),inactive,–
CCOCN(C(=O)CCl)c1c(C)cccc1CC,inactive,–
ClC1C(Cl)C(Cl)C(Cl)C(Cl)C1Cl (stereo not given),inactive,–
N#Cc1c(Cl)c(Cl)c(Cl)c(C#N)c1Cl,–,33.5 µM (active)
O=S1OCC2C(CO1)C1(Cl)C(Cl)=C(Cl)C2(Cl)C1(Cl)Cl (stereo not given),inactive,–
CCC(C)Nc1c([N+](=O)[O-])cc(C(C)(C)C)cc1[N+](=O)[O-] (stereo not given),inactive,–
CCN(CC)C(=O)SCc1ccc(Cl)cc1,inactive,–
CC(C)N(C(=O)COc1nnc(C(F)(F)F)s1)c1ccc(F)cc1,inactive,–
CC(C)(C)C(O)/C(=C\c1ccc(Cl)cc1Cl)n1cncn1 (stereo not given),inactive,–
CCCN(CCC)c1c([N+](=O)[O-])cc(C(F)(F)F)cc1[N+](=O)[O-],inactive,–

# Read-out: not listed separately
# Test: CLD_ACTIN_24hr: CellzDirect (CLD) Gene Expression Assay for Baseline Control (Actin) at 24 hours (AID 2283670)
# Settings: not given
# How it was run: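 Primary human hepatocytes dosed over multiple concentrations with 0.2% DMSO vehicle; actin mRNA measured at 24 h by qNPA chemiluminescence. Background control endpoint, fitted as gain of signal versus DMSO.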
row,SMILES,outcome
1,CCS(=O)(=O)c1cccnc1S(=O)(=O)NC(=O)Nc1nc(OC)cc(OC)n1,inactive
2,Oc1ccc(Cl)cc1Cc1ccccc1,inactive
3,CCOc1nc(NC)nc(NC(=O)NS(=O)(=O)c2ccccc2C(=O)OC)n1,inactive
4,CC[C@H](C)[C@H]1O[C@]2(C=C[C@@H]1C)C[C@@H]1C[C@@H](C/C=C(\C)[C@@H](O[C@H]3C[C@H](OC)[C@@H](O[C@H]4C[C@H](OC)[C@@H](O)[C@H](C)O4)[C@H](C)O3)[C@@H](C)/C=C/C=C3\CO[C@@H]4[C@H](O)C(C)=C[C@@H](C(=O)O1)[C@]34O)O2 (tested in a mixture with another compound),inactive
5,O=[N+]([O-])c1c(Cl)c(Cl)c(Cl)c(Cl)c1Cl,inactive
6,COP(=O)(OC)OC=C(Cl)Cl,inactive
7,O=C1c2ccccc2C(=O)N1SC(Cl)(Cl)Cl,inactive
8,O=S1OCC2C(CO1)C1(Cl)C(Cl)=C(Cl)C2(Cl)C1(Cl)Cl (stereo not given),inactive
9,CC(C)N(C(=O)COc1nnc(C(F)(F)F)s1)c1ccc(F)cc1,inactive
10,COC(=O)c1ccccc1S(=O)(=O)NC(=O)Nc1nc(C)nc(OC)n1,inactive

# Read-out: Cytochrome P450 (CYP24A1_1), CYP24A1 (gene 1591)
# Test: LTEA_HepaRG_CYP24A1_1: Life Technologies and Expression Analysis (LTEA) Assay for Cytochrome P450 (CYP24A1_1) using HepaRG (AID 2283671; active means hit-call score of the fitted dose curve at least 0.9, where 1 is the maximum; inactive means score below 0.9)
# Settings: mRNA level, 48 h; actives raise or lower the signal
# How it was run: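 HepaRG, 48 h exposure, 8-pt half-log series from 100 uM in 0.5% DMSO, duplicates. Readout: TaqMan qRT-PCR of CYP24A1 mRNA, housekeeping-normalized (ACTB/GAPDH/POLR2A). Bidirectional curve fit vs DMSO baseline.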
row,SMILES,outcome
1,CC1(C)C(C=C(Cl)Cl)C1C(=O)OC(C#N)c1ccc(F)c(Oc2ccccc2)c1 (stereo not given),inactive
2,CCOC1Oc2ccc(OS(C)(=O)=O)cc2C1(C)C (stereo not given),inactive
3,O=C1c2ccccc2C(=O)N1SC(Cl)(Cl)Cl,inactive
4,ClC1C(Cl)C(Cl)C(Cl)C(Cl)C1Cl (stereo not given),inactive
5,N#Cc1c(Cl)c(Cl)c(Cl)c(C#N)c1Cl,inactive
6,CCC(C)Nc1c([N+](=O)[O-])cc(C(C)(C)C)cc1[N+](=O)[O-] (stereo not given),inactive
7,CCCN(CCC)c1c([N+](=O)[O-])cc(C(F)(F)F)cc1[N+](=O)[O-],inactive

# Read-out: not listed separately
# Test: CLD_ACTIN_6hr: CellzDirect (CLD) Gene Expression Assay for Baseline Control (Actin) at 6 hours (AID 2283676);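 further: active means increased actin mRNA relative to DMSO vehicle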
# Settings: not given
# How it was run: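 Primary human hepatocytes dosed with fresh chemical solutions (vehicle 0.2% DMSO), harvested at 6 h. Actin mRNA quantified by quantitative nuclease protection assay with chemiluminescent read-out, as background control relative to DMSO.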
row,SMILES,outcome
1,O=C(O)C(F)(F)C(F)(F)C(F)(F)C(F)(F)C(F)(F)C(F)(F)C(F)(F)F,inactive
2,Oc1ccc(Cl)cc1Cc1ccccc1,inactive
3,CCC(C)(C)C(=O)OC1=C(c2ccc(Cl)cc2Cl)C(=O)OC12CCCCC2,inactive
4,CCOC1Oc2ccc(OS(C)(=O)=O)cc2C1(C)C (stereo not given),inactive
5,Clc1ccccc1-c1nnc(-c2ccccc2Cl)nn1,inactive
6,C#CCN1C(=O)COc2cc(F)c(N3C(=O)C4=C(CCCC4)C3=O)cc21,inactive
7,CC[C@H](C)[C@H]1O[C@]2(C=C[C@@H]1C)C[C@@H]1C[C@@H](C/C=C(\C)[C@@H](O[C@H]3C[C@H](OC)[C@@H](O[C@H]4C[C@H](OC)[C@@H](O)[C@H](C)O4)[C@H](C)O3)[C@@H](C)/C=C/C=C3\CO[C@@H]4[C@H](O)C(C)=C[C@@H](C(=O)O1)[C@]34O)O2 (tested in a mixture with another compound),inactive
8,CC(C)(C)C(O)C(Oc1ccc(Cl)cc1)n1cncn1 (stereo not given),inactive
9,CCOCN(C(=O)CCl)c1c(C)cccc1CC,inactive
10,CC(C)OC(=O)Nc1cccc(Cl)c1,inactive
11,COP(=O)(OC)OC=C(Cl)Cl,inactive
12,ClC1C(Cl)C(Cl)C(Cl)C(Cl)C1Cl (stereo not given),inactive
13,O=S1OCC2C(CO1)C1(Cl)C(Cl)=C(Cl)C2(Cl)C1(Cl)Cl (stereo not given),inactive
14,CCN(CC)C(=O)SCc1ccc(Cl)cc1,inactive
15,CC(C)(C)C(O)/C(=C\c1ccc(Cl)cc1Cl)n1cncn1 (stereo not given),inactive
16,CCCN(CCC)c1c([N+](=O)[O-])cc(C(F)(F)F)cc1[N+](=O)[O-],inactive
17,COC(=O)c1ccccc1S(=O)(=O)NC(=O)Nc1nc(C)nc(OC)n1,inactive
